Assay results as given in PubChem BioAssay (NCI).
Compounds without any hit were thinned out: in the full panel of roughly 79,000, 15% have a hit. The source made the active and inactive calls. Rule as the data show it: active = growth inhibition above about 70%; inactive = the rest.

Experiments:
[1] = NCI Yeast Anticancer Drug Screen. Data for the rad50 strain (AID 155);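 also: 0% = growth of vehicle-only cultures of the same strain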; conditions: S. cerevisiae rad50 strain growth inhibition, stronger effect = higher value
Summary of the method: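 A DNA repair-deficient yeast mutant serves as the test organism; compound-induced growth inhibition is calculated against vehicle-treated cells.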

[2] = NCI Yeast Anticancer Drug Screen. Data for the mec2-1 strain (AID 157); conditions: S. cerevisiae mec2-1 strain, stronger effect = higher value
Summary of the method: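 Mutant yeast (mec2-1) grown with compound; growth inhibition relative to vehicle control reported.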

[3] = NCI Yeast Anticancer Drug Screen. Data for the sgs1 mgt1 strain (AID 161);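 also: 0% = growth of cultures given vehicle only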; conditions: S. cerevisiae sgs1 mgt1 strain, stronger effect = higher value
Summary of the method: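 Growth of a repair-deficient yeast mutant was monitored after compound treatment and expressed as inhibition relative to vehicle-treated cultures.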

[4] = NCI Yeast Anticancer Drug Screen. Data for the cln2 rad14 strain (AID 165);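 also: 0% = growth equal to vehicle treated cultures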; conditions: S. cerevisiae cln2 rad14 strain, stronger effect = higher value
Summary of the method: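 Readout is yeast growth inhibition versus vehicle-treated controls, using a strain with cln2 and rad14 alterations exposed to compound.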

[5] = NCI Yeast Anticancer Drug Screen. Data for the bub3 strain (AID 167); conditions: S. cerevisiae bub3 mutant strain, stronger effect = higher value
Summary of the method: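 Inhibition values come from growth of compound-treated mutant yeast normalised to vehicle-treated controls.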

[6] = NCI Yeast Anticancer Drug Screen. Data for the mlh1 rad18 strain (AID 175); conditions: S. cerevisiae mlh1 rad18 strain growth inhibition, stronger effect = higher value
Summary of the method: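 Genetically defined yeast (DNA repair-deficient) exposed to compounds; growth inhibition determined relative to vehicle.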

[7] = at 5.0 µM (retest, dose inferred, filed as 0.5)
[8] = at 50.0 µM (retest, dose inferred, filed as 5.0)

Measured: growth inhibition

Clc1ccc(N2CCN(CCCN3CCN(c4ccc(Cl)cc4)CC3)CC2)cc1
inactive: [1]; [7] -2% | [1]; [8] 29% | [1]; at 50.0 µM 67.9% | [2]; [7] -6% | [2]; [8] 35% | [2]; at 50.0 µM 18.5% | [3]; [7] -14% | [4]; [7] -3% | [4]; [8] 30% | [4]; at 50.0 µM 6.25% | [5]; [7] -3% | [5]; [8] 24% | [5]; at 50.0 µM 24.9% | [6]; [7] 4% | [6]; [8] 42% | [6]; at 50.0 µM 31.8%
active: [3]; [8] 74% | [3]; at 50.0 µM 81.2%

CC(=O)N(C)NC(=O)c1ccccc1
inactive: [1]; [7] 1% | [1]; [8] -6% | [1]; at 50.0 µM 10.4% | [2]; [7] -1% | [2]; [8] 2% | [2]; at 50.0 µM -12.8% | [3]; [7] 1% | [3]; [8] -4% | [3]; at 50.0 µM -10.2% | [4]; [7] -8% | [4]; [8] 5% | [4]; at 50.0 µM 27.3% | [5]; [7] -2% | [5]; [8] -1% | [5]; at 50.0 µM 12.9% | [6]; [7] 0% | [6]; [8] -5% | [6]; at 50.0 µM -4.7%

CC1OC(C)C(O)C2=C1C(=O)c1ccccc1C2=O (configuration not stated)
inactive: [1]; [7] -4% | [2]; [7] -29% | [3]; [7] 14% | [4]; [7] 2% | [4]; [8] 55% | [4]; at 50.0 µM 60.4% | [5]; [7] 14% | [6]; [7] 23%
active: [1]; [8] 95% | [1]; at 50.0 µM 91.9% | [2]; [8] 77% | [2]; at 50.0 µM 86.3% | [3]; [8] 94% | [3]; at 50.0 µM 91.8% | [5]; [8] 87% | [5]; at 50.0 µM 83.5% | [6]; [8] 96% | [6]; at 50.0 µM 87.8%

CCOc1ccc(/C=N\NC(=O)c2ccco2)cc1OCC
active: [2]; at 50.0 µM 94% | [5]; at 50.0 µM 92.6%
inactive: [1]; [7] -6% | [1]; [8] 4% | [1]; at 50.0 µM 59.8% | [2]; [7] -3% | [2]; [8] -2% | [3]; [7] -3% | [3]; [8] 11% | [3]; at 50.0 µM 47.7% | [4]; [7] -23% | [4]; [8] -22% | [4]; at 50.0 µM 67% | [5]; [7] -11% | [5]; [8] -22% | [6]; [7] -2% | [6]; [8] -12% | [6]; at 50.0 µM 44.6%
